In the library only some 5.7% were active in any assay of this set; here they are far more common.
ATXN2 expr inh – Primary qHTS for Inhibitors of ATXN expression; HEK-293 ATXN2-luciferase reporter, luminescence, 24 h; 0.72% of 360,000 active; Potency, µM (titrated, usually from 57 µM), for inactives: at the top dose activity change, negative = inhibition, hits mostly inhibitors; AID 1745845, 2022; also: potency is read from the fitted curve at half-maximal effect; % is scaled to controls: 0 for no effect and ±100 for the full control effect; nearly all actives have a fitted effect of over 55% in size
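ATXN2-luciferase reporter cells (luciferase flanked by upstream and downstream ATXN2 gene portions) were treated 24 h at 37 °C with compounds at up to 57 uM. SteadyGlo luminescence gave expression; GF-AFC fluorescence gave viability.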
TGFb inhibitor – qHTS for Inhibitors of TGF-b; HepG2 CAGA-GFP TGF-b/SMAD3 reporter, GFP fluorescence, 18 h; TGF-beta stimulated, 500 pg/mL final; Potency, µM (top dose mostly 46.1 µM), for inactives: at the top dose activity, negative = inhibition, usual class: inhibitors; 1.2% of 410,000 active; AID 588855, 2011; also: potency is read from the fitted curve at half-maximal effect; % is scaled to controls: 0 for no effect and ±100 for the full control effect; nearly all actives have a fitted effect of over 65% in size
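TGF-beta reporter screen: HEPG2 CAGA-GFP, 1% FBS, 500 pg/mL TGF-beta final, 18 h; per-cell GFP summed per well; curves fitted and categorized by class.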
HepG2 tox – qHTS for Inhibitors of TGF-b: Cytotox Counterscreen. HepG2 CAGA-GFP viability, ATP luminescence, 18 h. Potency, µM (top dose mostly 46.1 µM), without a hit: at the top dose activity change, negative = cytotoxicity, hits mostly cytotoxic. 0.76% of 410,000 active. AID 588856, 2011; also: potency is read from the fitted curve at half-maximal effect
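CellTiter-Glo luminescence gave cytotoxicity after 18 hours at 37 degrees C. The cells were HepG2 CAGA-GFP in 1% FBS DMEM, stimulated with 500 pg/mL TGF-beta after compound addition. %Activity was normalised to no-cell wells (complete cell-killing) and DMSO (no toxicity), and curves were fitted and classified.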
IL1B secr inh – qHTS for Inhibitors of Inflammasome Signaling: IL-1-beta AlphaLISA Primary Screen; THP-1 LPS/ATP IL-1B secretion, AlphaLISA, 16 h; stronger effect = lower value; 4.7% of 360,000 active; AID 743279, 2014; activity change, % at 57.5 µM; in the data active = activity change below about -50%; inconclusive = mostly about -30% to -49%; also: % is scaled to controls: 0 for no effect and ±100 for the full control effect
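Secreted IL-1B measured by AlphaLISA bead assay after 16 h compound exposure of THP-1 cells; compounds (final up to 57.5 uM) added 1 h before LPS (250 ng/mL) and ATP (1.25 mM) stimulation; lower signal means less secretion.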
ATXN viability – Viability Counterscreen for Primary qHTS for Inhibitors of ATXN expression; S2 cells (HEK-293 line with an ATXN2-luciferase reporter) viability, CellTiter-Fluor protease fluorescence, 24 h; Potency, µM (highest dose often 56.7 µM), usual class: cytotoxic; 0.49% of 400,000 active; also: potency is read from the fitted curve at half-maximal effect; nearly all actives have a fitted effect of over 40% in size
Starred values were filed as active, the others as inactive; i = inactive; ? = inconclusive; · = not tested or not shown; [ ] = another dose, or the depositor's remark. Unless noted, calls follow the shape of the dose curve; as a rule, active = well fitted curve in the direction sought with a large enough effect; inconclusive = small, poorly fitted or top-dose-only effect, or another doubt; inactive = no such curve, though single readings can be large; an effect the other way counts as inactive or inconclusive.

SMILES | ATXN2 expr inh | TGFb inhibitor | HepG2 tox | IL1B secr inh | ATXN viability
COc1ccc(CNCCCSc2nnnn2C)c(OC)c1 | -9% | -4% | 6% | · | i
Cc1ccc(-c2nc(-c3cc4c([nH]c3=O)CC(C)(C)CC4=O)sc2C)cc1 | 11% | 4% | 2% | · | i
CCCCCC(=O)N1C[C@H](n2cc(-c3ccc(F)cc3)nn2)[C@@H](O)C[C@@H]1c1ccc(Cl)cc1 | ? | ? | -107% | ? | ?
Cc1ccc(NC(=O)c2ccc(CSc3nnc(-c4ccncc4)n3C)cc2)cc1 | 7% | -22% | -1% | 5 | i
O=C(CCN1C(=O)/C(=C\c2ccccc2)SC1=S)N1CCOCC1 | 58% | 1% | -1% | -63* | i
CCCC1=Nc2cc(C(=O)NCc3ccccc3)ccc2Sc2ccccc21 | · | ? | 8% | · | ·
CC(C)C[C@H]1CN([C@@H](Cc2ccccc2)CN2CCC[C@@H]2CN2C(=O)C(=O)NC[C@@H]2Cc2ccccc2)C(=O)C(=O)N1CC1CCCCC1 | ? | 8.9µM* | 20µM* | -59* | 20µM*
CC(=O)OCC(=O)[C@@]12N=C(C)O[C@H]1C[C@H]1[C@@H]3CCC4=CC(=O)C=C[C@]4(C)[C@@H]3[C@@H](O)C[C@@]12C | -4% | · | · | · | ·
CN(C)c1ccc(/C=C2\C(Cl)=Cc3ccccc32)cc1 | · | -4% | -36% | · | ·
Cc1ccc(Nc2nccc(N(C)c3ccc4c(C)n(C)nc4c3)n2)cc1S(N)(=O)=O | 45% | · | · | · | ?
O=C1NC[C@H](Cc2ccccc2)N(C[C@@H]2CCCN2C[C@H](Cc2ccc(O)cc2)N2C[C@H](Cc3ccc(O)cc3)N(CC3CCCCC3)C(=O)C2=O)C1=O | 7% | · | · | ? | i
COC(=O)C1CCN(C2=C(NS(=O)(=O)c3ccc(Cl)cc3)C(=O)c3ccccc3C2=O)CC1 | -25% | ? | -64% | 0 | ?
COc1ccccc1/C=C/C(=O)c1c2c(c(C)[nH]c1=O)CCCC2 | -38% | -22% | 6% | -101* | ?
CCN1CCN(S(=O)(=O)c2ccc(Cl)c(C(=O)N(C)Cc3cccc(Cl)c3Cl)c2)CC1 | -9% | ? | -18% | -69* | i
Cc1ccc(C(=O)Nc2nc3ccccc3[nH]2)cc1 | 3.5µM* | -20% | -70% | 32 | i
Oc1cccc(Nc2nc(O)c(/C=C3\C=Nc4ccccc43)s2)c1 | 12% | ? | -2% | 83 | ?
Cc1cccc(N2CCN(C(=O)c3cnn(-c4cccc(Cl)c4C)c3C3CCNCC3)CC2)c1C | · | 18µM* | -94% | · | ·
C/C=C(/C)C(=O)OC1CC(C)(C)C[C@H]2C3=CC[C@@H]4[C@@]5(C)CCC(O[C@@H]6O[C@@H](C(=O)O)[C@@H](O)C(O[C@@H]7OC[C@H](O)[C@@H](O)[C@@H]7O[C@@H]7OC(CO)C(O)[C@@H](O)[C@@H]7O)C6O[C@@H]6OC(CO)C(O)C(O)C6O)[C@@](C)(CO)[C@@H]5CC[C@]4(C)[C@]3(C)CC(O)[C@@]12CO (stereo partly drawn) | 0% | 14µM* | 14µM* | 0 | 32µM*
CN1CCC(NC(=O)c2cc(-c3cccc(Br)c3)nc3ccccc23)CC1 | ? | -5% | -63% | -79* | ?
CCOc1cccc2cc(C(=O)NCc3ccc(Cl)cc3)c(=N)oc12 | -5% | -24% | -24% | -65* | i
O=C(CCCc1ccccc1)NC1CC(=O)N(c2ccc(F)cc2)C1 (stereo not drawn) | · | -3% | -8% | · | ·
Nc1nc(SCC(=O)Nc2cccc(Oc3ccccc3)c2)n[nH]1 | · | -29% | -25% | -21 | i
CC1=C(C)/C(=N\OS(=O)(=O)c2ccccc2)C=CC1=O | 10µM* | ? | 14µM* | -121* | 11µM*
O=C(COc1ccc(Br)cc1Cl)NC1CCN(Cc2ccccc2)CC1 | -38% | ? | -27% | -81* | i
O=S(=O)(Nc1cccc2cccnc12)c1ccc2ccccc2c1 | · | ? | -24% | · | ·
SMILES | ATXN2 expr inh | TGFb inhibitor | HepG2 tox | IL1B secr inh | ATXN viability
COCCN=c1scc(-c2ccco2)n1/N=C/c1ccc(O)c(O)c1O | -14% | 11% | 4% | 33 | i
COC(=O)c1ccc2c(=O)[nH]c(CN3c4ccccc4CC3C)nc2c1 (stereo not drawn) | -7% | -4% | 9% | 14 | ?
N#CC(C#N)=C1C=CC=CN1/C(=C\c1ccccc1Cl)C(=O)c1ccccc1 | 13µM* | 3.2µM* | 7.1µM* | -73* | ?
COc1cccc2c1C(=O)c1c(O)c3c(c(O)c1C2=O)CC(O)(C(C)=O)CC3OC1CC(O)C(O)C(C)O1 (stereo not drawn) | ? | -19% | -32% | -103* | 19µM*
O=C(/C=C/c1ccc(F)cc1)Nc1ccc(S(=O)(=O)N2CCOCC2)cc1 | 5% | 0% | -4% | -14 | i
CCc1ccc(NC(=O)CSc2nnc(-c3ccccc3)n2C)cc1 | · | 12% | 8% | · | ·
CCCCn1c(=O)c2oc3ccccc3c2n(CC(=O)Nc2cccc(Cl)c2)c1=O | · | ? | 1% | · | ·
COc1cc2c(cc1OC)-c1cc(Nc3ccc(F)cc3)nc(=O)n1CC2 | · | -14% | -2% | -51* | i
Cn1c(OCc2cccnc2)nc2c1c(=O)n(Cc1ccc(Cl)cc1)c(=O)n2C | · | -2% | -22% | 18 | ·
O=C(/C=C/c1cccs1)Nc1nc(-c2ccccc2)cs1 | -33% | -28% | -11% | -57* | ?
CCOc1cc(CNc2ccc(N3CCCCC3)cc2)cc(Br)c1OCC(=O)NC(C)(C)C | -17% | ? | -35% | -86* | i
O=C(C[n+]1cccc(Br)c1)c1ccc(Br)cc1 | · | ? | -53% | · | ·
NS(=O)(=O)c1cccc(NC(=O)COC(=O)CCC2CCCC2)c1 | -5% | 8% | -10% | -3 | i
O=C(NCc1cccnc1)c1ccc([N+](=O)[O-])o1 | · | ? | -56% | -67* | ?
C=CCn1c(SC(C)C#N)nc2ccccc2c1=O (stereo not drawn) | · | 19% | 7% | · | ·
O=C1C(=NO)CCc2ccccc21 | ? | ? | -90% | -78* | ?
CCOC(=O)C1CCC(CN(Cc2c(Cl)cccc2Cl)S(=O)(=O)c2ccc(F)c(C)c2)CC1 (stereo not drawn) | · | 5% | 4% | · | ·
CCN1CCN(CC(=O)Nc2ccc(-c3cccc4c(=O)cc(N5CCOCC5)oc34)c3sc4ccccc4c23)CC1 | -15% | · | · | · | ·
Cc1cccc(-n2c(SCC(=O)N3CC(=O)Nc4ccccc43)nc3ccccc3c2=O)c1C | · | -16% | -16% | -62* | ?
Nc1cc([N+](=O)[O-])ccc1Nc1ccccc1 | · | -7% | -25% | -103* | ?
CCCCN1C(=N)N([C@@H](CCC)CN2CCC[C@H]2CN2C(N)=NC[C@@H]2Cc2ccccc2)C[C@H]1Cc1ccccc1 | -6% | 10% | 2% | ? | i
CC1CCN(C(=O)CSc2nnc3ccc(-c4cccnc4)nn23)CC1 | -5% | 0% | -40% | -57* | i
N#C/C(=C(/O)COC(=O)COc1cccc(Br)c1)c1nc2ccccc2[nH]1 | · | ? | -42% | 131 | ·
Clc1ccc(C[n+]2cc(-c3ccccc3)n3c2CCC3)cc1Cl | -1% | -11% | 0% | -67* | i
COc1ccc(NC(=S)NC(NC(C)=O)C(Cl)(Cl)Cl)c([N+](=O)[O-])c1 (stereo not drawn) | -12%[11.3 µM] | -18% | -19% | -54* | i
CCCCN1/C(=C/c2ccc3ccccc3[n+]2CC)Sc2ccccc21 | ? | 67% | -30% | -98* | 16µM*

Screening results (PubChem BioAssay)
